# Source: paper PMC7862700, “An all-to-all approach to the identification of sequence-specific readers for epigenetic DNA modifications on cytosine”
# Key:
# Assay in all cases: DAPPL (digital affinity profiling via proximity ligation, sequencing); 10 mM Tris-HCl pH 7.5, 50 mM NaCl, 1 mM DTT, 4% glycerol, room temperature, 30 min; GST-TFs on glutathione beads, 16-mer random dsDNA library, 0.1% formaldehyde crosslink after washing; high values mean tight binding
# FLI1 = molecular target: T1, FLI1 (Homo sapiens, UniProt Q01543 1-452); conditions: protein: recombinant; tags: N-terminal GST; dsDNA, one strand shown
# T1 sequence: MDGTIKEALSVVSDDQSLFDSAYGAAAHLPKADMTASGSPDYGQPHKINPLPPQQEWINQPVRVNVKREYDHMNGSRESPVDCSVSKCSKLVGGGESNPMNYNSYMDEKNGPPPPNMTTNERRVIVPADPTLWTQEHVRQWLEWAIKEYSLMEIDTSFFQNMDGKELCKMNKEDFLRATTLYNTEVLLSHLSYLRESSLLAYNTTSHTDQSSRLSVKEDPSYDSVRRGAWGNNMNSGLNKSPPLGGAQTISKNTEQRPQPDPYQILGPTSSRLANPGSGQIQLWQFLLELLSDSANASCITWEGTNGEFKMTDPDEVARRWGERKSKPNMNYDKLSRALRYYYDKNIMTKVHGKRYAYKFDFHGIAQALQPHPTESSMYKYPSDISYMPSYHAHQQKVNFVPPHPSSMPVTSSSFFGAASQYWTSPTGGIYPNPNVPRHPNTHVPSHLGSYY
# Outline: (§1)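 Human transcription factors fused to GST were expressed in yeast, captured on glutathione beads, given DNA barcodes and pooled with a GST-only negative control. Pools were incubated with 200 nmole of a 16-mer random double-stranded DNA library in Tris/NaCl/DTT/glycerol buffer at room temperature for 30 min. They were then washed, crosslinked with 0.1% formaldehyde, proximity-ligated (BsaI/T4 ligase, 1 h, 37 °C), PCR-amplified and sequenced on an Illumina NextSeq500. Binding signal is each 6-mer's read frequency for a factor divided by its frequency for the GST control.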
# ELK1 = molecular target: T2, ELK1 (Homo sapiens, UniProt P19419 1-428); conditions: protein: recombinant; tags: N-terminal GST; dsDNA, one strand shown
# T2 sequence: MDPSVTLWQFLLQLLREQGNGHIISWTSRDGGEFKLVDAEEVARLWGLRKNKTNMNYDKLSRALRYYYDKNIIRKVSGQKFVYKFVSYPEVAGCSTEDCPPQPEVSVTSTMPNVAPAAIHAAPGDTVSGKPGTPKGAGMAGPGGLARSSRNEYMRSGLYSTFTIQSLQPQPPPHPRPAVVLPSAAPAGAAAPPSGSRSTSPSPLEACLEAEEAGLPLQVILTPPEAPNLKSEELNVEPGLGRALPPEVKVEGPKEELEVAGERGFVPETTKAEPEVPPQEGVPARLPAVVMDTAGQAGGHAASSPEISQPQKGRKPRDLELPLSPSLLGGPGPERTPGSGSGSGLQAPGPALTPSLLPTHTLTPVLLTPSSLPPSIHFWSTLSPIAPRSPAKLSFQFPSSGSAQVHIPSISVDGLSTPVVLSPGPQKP
# Outline: as §1
# GABPA = molecular target: T3, GABPA (Homo sapiens, UniProt Q06546 1-454); conditions: protein: recombinant; tags: N-terminal GST; dsDNA, one strand shown
# T3 sequence: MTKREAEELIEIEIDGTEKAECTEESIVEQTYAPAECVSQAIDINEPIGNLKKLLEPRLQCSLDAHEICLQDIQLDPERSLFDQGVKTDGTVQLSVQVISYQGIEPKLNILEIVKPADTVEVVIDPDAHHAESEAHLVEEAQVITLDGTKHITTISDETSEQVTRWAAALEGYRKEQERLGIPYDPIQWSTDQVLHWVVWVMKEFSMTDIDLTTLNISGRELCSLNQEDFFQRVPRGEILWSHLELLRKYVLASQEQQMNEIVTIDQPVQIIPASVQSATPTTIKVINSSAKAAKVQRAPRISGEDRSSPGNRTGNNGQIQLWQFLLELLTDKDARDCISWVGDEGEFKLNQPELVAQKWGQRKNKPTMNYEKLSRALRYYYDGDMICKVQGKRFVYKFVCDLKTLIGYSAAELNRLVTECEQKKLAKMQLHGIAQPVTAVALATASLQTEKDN
# Outline: as §1
# ERG = molecular target: T4, ERG (Homo sapiens, UniProt P11308 1-479); conditions: protein: recombinant; tags: N-terminal GST; dsDNA, one strand shown
# T4 sequence: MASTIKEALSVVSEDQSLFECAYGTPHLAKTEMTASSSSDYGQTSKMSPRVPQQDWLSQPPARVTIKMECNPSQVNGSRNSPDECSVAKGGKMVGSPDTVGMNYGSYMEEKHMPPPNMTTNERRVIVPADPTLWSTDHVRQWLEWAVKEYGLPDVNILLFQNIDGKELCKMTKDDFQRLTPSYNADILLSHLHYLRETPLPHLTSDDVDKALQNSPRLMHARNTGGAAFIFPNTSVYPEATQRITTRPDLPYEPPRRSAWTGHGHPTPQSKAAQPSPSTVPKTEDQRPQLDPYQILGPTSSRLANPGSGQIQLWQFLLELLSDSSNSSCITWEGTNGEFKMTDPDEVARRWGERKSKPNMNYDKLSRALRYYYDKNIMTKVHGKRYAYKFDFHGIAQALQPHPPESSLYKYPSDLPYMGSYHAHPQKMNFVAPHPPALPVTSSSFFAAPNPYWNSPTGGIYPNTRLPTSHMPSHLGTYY
# Outline: as §1
# ELF1 = ELF1 (Homo sapiens, UniProt P32519 1-619); conditions: protein: recombinant; tags: N-terminal GST; dsDNA, one strand shown
# Sequence of ELF1 (P32519 whole entry): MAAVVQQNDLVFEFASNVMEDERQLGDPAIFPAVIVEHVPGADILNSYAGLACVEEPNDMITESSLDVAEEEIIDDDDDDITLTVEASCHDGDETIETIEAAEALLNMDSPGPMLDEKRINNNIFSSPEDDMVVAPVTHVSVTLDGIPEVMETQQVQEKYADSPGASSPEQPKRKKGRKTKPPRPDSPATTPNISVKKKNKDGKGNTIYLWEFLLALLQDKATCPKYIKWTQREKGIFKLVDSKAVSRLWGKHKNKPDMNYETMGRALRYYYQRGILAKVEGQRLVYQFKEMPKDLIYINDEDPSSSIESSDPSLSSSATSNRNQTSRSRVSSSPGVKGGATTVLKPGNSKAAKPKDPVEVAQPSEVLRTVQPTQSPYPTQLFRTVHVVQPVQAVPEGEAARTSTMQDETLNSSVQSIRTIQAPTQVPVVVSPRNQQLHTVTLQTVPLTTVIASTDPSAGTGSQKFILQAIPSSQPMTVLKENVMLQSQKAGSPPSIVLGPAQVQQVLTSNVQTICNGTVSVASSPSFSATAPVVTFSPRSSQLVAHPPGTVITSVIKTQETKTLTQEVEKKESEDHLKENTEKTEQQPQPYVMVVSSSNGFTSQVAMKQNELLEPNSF
# Outline: as §1
# EHF = molecular target: T5, EHF (Homo sapiens, UniProt Q9NZC4 1-300); conditions: protein: recombinant; tags: N-terminal GST; dsDNA, one strand shown
# T5 sequence: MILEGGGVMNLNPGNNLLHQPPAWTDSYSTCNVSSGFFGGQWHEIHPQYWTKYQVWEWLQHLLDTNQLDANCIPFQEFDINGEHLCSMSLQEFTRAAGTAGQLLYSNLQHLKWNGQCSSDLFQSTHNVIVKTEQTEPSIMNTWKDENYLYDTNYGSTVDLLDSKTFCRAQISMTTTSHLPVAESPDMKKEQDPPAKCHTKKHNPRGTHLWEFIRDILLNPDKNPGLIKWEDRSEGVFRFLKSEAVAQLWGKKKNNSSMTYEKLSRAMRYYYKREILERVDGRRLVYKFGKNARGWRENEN
# Outline: as §1
# SPI1 = SPI1 (Homo sapiens, UniProt P17947 1-270); conditions: protein: recombinant; tags: N-terminal GST; dsDNA, one strand shown
# Outline: as §1
# SPIB = SPIB (Homo sapiens, UniProt Q01892 1-262); conditions: protein: recombinant; tags: N-terminal GST; dsDNA, one strand shown
# Sequence of SPIB (Q01892 whole entry): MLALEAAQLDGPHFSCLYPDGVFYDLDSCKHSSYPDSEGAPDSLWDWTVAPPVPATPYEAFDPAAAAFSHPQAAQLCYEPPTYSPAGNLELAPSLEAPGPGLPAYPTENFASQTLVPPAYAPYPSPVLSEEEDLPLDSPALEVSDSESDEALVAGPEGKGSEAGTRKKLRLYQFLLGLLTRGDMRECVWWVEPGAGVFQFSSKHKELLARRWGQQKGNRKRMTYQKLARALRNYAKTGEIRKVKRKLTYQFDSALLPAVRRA
# Outline: as §1
# ELK3 = molecular target: T6, ELK3 (Homo sapiens, UniProt P41970 1-407); conditions: protein: recombinant; tags: N-terminal GST; dsDNA, one strand shown
# T6 sequence: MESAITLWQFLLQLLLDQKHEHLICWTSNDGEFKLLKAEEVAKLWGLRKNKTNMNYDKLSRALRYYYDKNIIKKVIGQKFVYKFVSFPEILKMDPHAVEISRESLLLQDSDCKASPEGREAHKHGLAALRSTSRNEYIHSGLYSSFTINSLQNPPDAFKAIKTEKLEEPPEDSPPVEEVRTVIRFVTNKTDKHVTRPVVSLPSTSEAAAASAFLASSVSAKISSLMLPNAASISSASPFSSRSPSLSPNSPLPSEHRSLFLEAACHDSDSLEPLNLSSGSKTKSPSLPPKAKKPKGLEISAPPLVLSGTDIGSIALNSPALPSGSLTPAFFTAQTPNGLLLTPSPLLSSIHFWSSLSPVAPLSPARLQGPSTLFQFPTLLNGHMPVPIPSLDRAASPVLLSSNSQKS
# Outline: as §1
# FEV = molecular target: T7, FEV (Homo sapiens, UniProt Q99581 1-238); conditions: protein: recombinant; tags: N-terminal GST; dsDNA, one strand shown
# T7 sequence: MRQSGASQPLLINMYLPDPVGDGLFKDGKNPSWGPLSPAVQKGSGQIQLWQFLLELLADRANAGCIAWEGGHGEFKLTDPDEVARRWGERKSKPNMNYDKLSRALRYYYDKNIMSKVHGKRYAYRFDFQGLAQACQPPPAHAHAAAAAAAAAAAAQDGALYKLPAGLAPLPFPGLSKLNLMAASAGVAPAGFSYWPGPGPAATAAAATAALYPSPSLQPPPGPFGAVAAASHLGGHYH
# Outline: as §1
# ETV5 = ETV5 (Homo sapiens, UniProt P41161 1-510); conditions: protein: recombinant; tags: N-terminal GST; dsDNA, one strand shown
# Sequence of ETV5 (P41161 whole entry): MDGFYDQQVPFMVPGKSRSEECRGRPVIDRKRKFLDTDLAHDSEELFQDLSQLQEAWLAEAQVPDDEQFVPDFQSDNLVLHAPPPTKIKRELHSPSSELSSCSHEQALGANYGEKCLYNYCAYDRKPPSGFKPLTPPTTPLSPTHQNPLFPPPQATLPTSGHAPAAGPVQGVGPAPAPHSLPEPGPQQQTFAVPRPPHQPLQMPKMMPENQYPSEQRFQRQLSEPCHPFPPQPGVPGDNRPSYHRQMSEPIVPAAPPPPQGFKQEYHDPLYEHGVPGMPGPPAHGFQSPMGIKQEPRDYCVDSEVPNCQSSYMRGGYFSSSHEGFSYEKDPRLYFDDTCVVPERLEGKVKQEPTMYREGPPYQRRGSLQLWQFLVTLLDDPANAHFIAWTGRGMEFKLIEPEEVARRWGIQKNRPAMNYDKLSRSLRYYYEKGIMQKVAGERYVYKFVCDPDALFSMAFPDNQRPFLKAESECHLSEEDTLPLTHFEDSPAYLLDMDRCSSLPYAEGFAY
# Outline: as §1
# HSF1 = HSF1 (Homo sapiens, UniProt Q00613 1-529); conditions: protein: recombinant; tags: N-terminal GST; chain copies: 3; dsDNA, one strand shown
# Sequence of HSF1 (Q00613 whole entry): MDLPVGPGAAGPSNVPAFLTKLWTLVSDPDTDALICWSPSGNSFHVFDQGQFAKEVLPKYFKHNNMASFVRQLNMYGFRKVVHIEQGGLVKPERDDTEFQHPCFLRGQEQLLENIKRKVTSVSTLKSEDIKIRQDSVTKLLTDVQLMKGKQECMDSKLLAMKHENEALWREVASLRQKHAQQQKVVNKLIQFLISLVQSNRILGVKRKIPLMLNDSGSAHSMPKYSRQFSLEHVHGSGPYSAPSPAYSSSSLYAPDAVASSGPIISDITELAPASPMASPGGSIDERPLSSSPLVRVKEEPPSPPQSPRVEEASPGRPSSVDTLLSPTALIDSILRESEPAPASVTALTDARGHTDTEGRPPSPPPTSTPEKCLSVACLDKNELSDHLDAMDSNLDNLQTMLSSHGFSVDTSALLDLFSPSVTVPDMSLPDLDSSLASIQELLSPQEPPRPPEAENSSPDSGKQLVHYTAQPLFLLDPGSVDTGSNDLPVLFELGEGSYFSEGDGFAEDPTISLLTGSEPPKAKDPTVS
# Outline: as §1
# SPIC = molecular target: T8, SPIC (Homo sapiens, UniProt Q8N5J4 1-248); conditions: protein: recombinant; tags: N-terminal GST; dsDNA, one strand shown
# T8 sequence: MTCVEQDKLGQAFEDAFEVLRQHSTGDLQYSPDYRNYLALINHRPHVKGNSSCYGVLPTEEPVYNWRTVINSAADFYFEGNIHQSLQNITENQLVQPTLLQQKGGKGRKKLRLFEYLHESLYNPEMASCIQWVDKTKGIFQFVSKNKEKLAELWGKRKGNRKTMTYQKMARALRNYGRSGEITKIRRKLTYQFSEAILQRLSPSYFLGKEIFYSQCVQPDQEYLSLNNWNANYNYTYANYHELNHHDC
# Outline: as §1
# ELF4 = ELF4 (Homo sapiens, UniProt Q99607 1-663); conditions: protein: recombinant; tags: N-terminal GST; dsDNA, one strand shown
# Sequence of ELF4 (Q99607 whole entry): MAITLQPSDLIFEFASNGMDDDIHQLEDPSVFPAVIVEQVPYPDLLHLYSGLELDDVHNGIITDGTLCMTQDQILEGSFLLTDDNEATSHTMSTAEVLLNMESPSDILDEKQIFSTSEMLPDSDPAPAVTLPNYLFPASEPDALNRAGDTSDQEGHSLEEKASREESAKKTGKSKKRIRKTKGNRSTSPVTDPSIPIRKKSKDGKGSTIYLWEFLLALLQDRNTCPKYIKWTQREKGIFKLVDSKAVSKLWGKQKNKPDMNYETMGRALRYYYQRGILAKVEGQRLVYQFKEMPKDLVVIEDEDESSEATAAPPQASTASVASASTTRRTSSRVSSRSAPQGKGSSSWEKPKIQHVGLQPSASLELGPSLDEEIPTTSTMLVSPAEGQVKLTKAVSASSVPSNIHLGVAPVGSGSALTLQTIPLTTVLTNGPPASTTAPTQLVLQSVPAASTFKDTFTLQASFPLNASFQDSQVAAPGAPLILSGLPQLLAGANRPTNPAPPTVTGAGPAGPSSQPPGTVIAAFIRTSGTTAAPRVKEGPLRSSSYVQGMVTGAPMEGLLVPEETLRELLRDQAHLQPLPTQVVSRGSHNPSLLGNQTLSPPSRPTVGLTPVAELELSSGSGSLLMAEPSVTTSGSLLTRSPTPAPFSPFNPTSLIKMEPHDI
# Outline: as §1
# ELK4 = molecular target: T9, ELK4 (Homo sapiens, UniProt P28324-2 1-405); conditions: protein: recombinant; tags: N-terminal GST; dsDNA, one strand shown
# T9 sequence: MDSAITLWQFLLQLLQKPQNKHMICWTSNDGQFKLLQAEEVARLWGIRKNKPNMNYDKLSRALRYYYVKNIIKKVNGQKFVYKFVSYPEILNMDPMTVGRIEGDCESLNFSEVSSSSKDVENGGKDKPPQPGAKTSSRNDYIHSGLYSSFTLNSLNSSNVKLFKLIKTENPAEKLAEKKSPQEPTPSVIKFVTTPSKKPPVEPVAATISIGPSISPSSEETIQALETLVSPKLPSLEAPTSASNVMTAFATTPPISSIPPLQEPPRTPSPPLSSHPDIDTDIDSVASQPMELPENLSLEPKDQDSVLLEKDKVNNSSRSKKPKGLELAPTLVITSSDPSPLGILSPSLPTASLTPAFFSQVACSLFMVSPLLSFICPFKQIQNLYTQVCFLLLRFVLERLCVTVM
# Outline: as §1
# ETV2 = molecular target: T10, ETV2 (Homo sapiens, UniProt O00321 1-342); conditions: protein: recombinant; tags: N-terminal GST; dsDNA, one strand shown
# T10 sequence: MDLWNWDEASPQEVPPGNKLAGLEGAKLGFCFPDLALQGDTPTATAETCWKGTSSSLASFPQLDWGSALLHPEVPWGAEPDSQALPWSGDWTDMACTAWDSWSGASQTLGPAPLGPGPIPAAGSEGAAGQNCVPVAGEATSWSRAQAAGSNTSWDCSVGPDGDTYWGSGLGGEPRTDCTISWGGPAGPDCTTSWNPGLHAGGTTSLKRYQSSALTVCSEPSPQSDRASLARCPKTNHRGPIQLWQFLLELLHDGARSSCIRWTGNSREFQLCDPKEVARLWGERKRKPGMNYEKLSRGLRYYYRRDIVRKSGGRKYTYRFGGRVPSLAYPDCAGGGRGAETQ
# Outline: as §1
# ELF3 = molecular target: T11, ELF3 (Homo sapiens, UniProt P78545 1-371); conditions: protein: recombinant; tags: N-terminal GST; dsDNA, one strand shown
# T11 sequence: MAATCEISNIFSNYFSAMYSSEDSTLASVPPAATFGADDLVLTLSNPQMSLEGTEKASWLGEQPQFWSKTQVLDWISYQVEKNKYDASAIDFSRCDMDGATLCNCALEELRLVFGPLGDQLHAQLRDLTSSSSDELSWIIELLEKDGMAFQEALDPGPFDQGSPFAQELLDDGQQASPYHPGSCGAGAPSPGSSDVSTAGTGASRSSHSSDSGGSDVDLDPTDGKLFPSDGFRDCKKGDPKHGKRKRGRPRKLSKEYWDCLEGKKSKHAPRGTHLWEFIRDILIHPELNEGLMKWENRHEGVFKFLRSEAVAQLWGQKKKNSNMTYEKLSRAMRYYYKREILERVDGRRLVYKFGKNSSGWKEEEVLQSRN
# Outline: as §1
# CRX = CRX (Homo sapiens, UniProt O43186 1-299); conditions: protein: recombinant; tags: N-terminal GST; dsDNA, one strand shown
# Sequence of CRX (O43186 whole entry): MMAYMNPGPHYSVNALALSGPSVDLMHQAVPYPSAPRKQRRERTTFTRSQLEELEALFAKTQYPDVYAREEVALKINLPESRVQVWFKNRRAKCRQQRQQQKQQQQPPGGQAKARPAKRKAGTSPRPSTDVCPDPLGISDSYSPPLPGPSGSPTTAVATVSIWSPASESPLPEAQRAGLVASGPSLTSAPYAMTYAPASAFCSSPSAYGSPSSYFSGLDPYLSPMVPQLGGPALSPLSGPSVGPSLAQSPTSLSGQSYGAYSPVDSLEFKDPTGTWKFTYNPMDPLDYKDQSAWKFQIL
# Outline: as §1
# ETV1 = ETV1 (Homo sapiens, UniProt P50549 1-477); conditions: protein: recombinant; tags: N-terminal GST; dsDNA, one strand shown
# Sequence of ETV1 (P50549 whole entry): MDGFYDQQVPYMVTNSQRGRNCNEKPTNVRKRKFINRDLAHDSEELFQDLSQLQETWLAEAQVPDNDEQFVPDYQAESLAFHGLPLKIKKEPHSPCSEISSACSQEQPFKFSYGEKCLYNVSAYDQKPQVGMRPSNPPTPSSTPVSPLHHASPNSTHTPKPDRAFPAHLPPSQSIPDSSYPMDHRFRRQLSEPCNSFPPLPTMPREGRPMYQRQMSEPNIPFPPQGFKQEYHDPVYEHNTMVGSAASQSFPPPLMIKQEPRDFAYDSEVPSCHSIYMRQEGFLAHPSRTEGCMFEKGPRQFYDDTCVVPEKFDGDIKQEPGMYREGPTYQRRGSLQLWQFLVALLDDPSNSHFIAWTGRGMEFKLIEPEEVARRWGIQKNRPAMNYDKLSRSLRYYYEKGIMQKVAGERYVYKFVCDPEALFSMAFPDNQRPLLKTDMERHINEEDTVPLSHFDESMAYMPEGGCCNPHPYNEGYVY
# Outline: as §1
sequence,measurement,setting,value
ATGCTT,binding signal,FLI1,"1.35 fold enrichment (6-mer frequency, TF over GST control)"
same,binding signal,ELK1,"1.42 fold enrichment (6-mer frequency, TF over GST control)"
same,binding signal,GABPA,"1.26 fold enrichment (6-mer frequency, TF over GST control)"
same,binding signal,ERG,"1.32 fold enrichment (6-mer frequency, TF over GST control)"
same,binding signal,ELF1,"1.27 fold enrichment (6-mer frequency, TF over GST control)"
same,binding signal,EHF,"1.29 fold enrichment (6-mer frequency, TF over GST control)"
same,binding signal,SPI1,"1.24 fold enrichment (6-mer frequency, TF over GST control)"
same,binding signal,SPIB,"1.4 fold enrichment (6-mer frequency, TF over GST control)"
same,binding signal,ELK3,"1.36 fold enrichment (6-mer frequency, TF over GST control)"
same,binding signal,FEV,"1.2 fold enrichment (6-mer frequency, TF over GST control)"
same,binding signal,ETV5,"1.29 fold enrichment (6-mer frequency, TF over GST control)"
same,binding signal,HSF1,"1.23 fold enrichment (6-mer frequency, TF over GST control)"
same,binding signal,SPIC,"1.6 fold enrichment (6-mer frequency, TF over GST control)"
same,binding signal,ELF4,"1.3 fold enrichment (6-mer frequency, TF over GST control)"
same,binding signal,ELK4,"1.45 fold enrichment (6-mer frequency, TF over GST control)"
same,binding signal,ETV2,"1.29 fold enrichment (6-mer frequency, TF over GST control)"
same,binding signal,ELF3,"1.35 fold enrichment (6-mer frequency, TF over GST control)"
same,binding signal,CRX,"1.24 fold enrichment (6-mer frequency, TF over GST control)"
same,binding signal,ETV1,"1.3 fold enrichment (6-mer frequency, TF over GST control)"
